STK33 inh = inhibitors of human STK33 kinase; 27,000 tested, 0.44% active; ADP-Glo luminescence, MBP substrate; inhibition, % at 12.5 µM; Q9BYT3; in the data active = inhibition above about 20%; inconclusive = no clear call, values can overlap the other calls
Target sequence (Q9BYT3 whole entry, looked up): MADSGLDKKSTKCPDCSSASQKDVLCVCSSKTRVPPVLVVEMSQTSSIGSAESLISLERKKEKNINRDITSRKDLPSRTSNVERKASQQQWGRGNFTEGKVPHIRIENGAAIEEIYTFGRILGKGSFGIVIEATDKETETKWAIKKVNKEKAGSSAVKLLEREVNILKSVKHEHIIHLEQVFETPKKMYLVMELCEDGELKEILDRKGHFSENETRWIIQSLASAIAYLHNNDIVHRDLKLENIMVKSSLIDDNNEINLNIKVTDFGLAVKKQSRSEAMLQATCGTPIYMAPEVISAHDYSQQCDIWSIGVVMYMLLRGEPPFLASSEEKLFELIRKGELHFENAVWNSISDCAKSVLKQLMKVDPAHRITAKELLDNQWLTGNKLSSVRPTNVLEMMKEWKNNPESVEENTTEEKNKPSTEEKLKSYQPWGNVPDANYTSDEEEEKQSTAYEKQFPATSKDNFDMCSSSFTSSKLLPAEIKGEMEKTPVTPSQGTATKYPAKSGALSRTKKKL
PD-1 reverse act = reversal of PD-1 mediated T-cell inhibition | primary human CD4 T cells, PD-L1 beads, CellTiter-Glo 96 h | activation, % (no concentration beside the values) | 29,000 tested, under 10 active | AID 2316; call rule not given here
NOMO-1 viab = STK33 inhibitor candidate reducing NOMO-1 cell viability; 37,000 tested, 7.5% active; NOMO-1 AML viability, CellTiter-Glo luminescence, 72 h; inhibition, % (concentration not given with the values); in the data active = inhibition above about 80%; inconclusive = no clear call, values can overlap the other calls
Of the large screens only hits and unclear results are named; the others gave an inactive call. Many of the other results were omitted from the sample, so hits are more common in it than they were.

C[C@H](CO)N1C[C@H](C)[C@H](CN(C)Cc2ccncc2)Oc2ccc(NC(=O)Nc3ccc(C(F)(F)F)cc3)cc2CC1=O	NOMO-1 viab 126
O=C(CN1C(=O)c2ccccc2S1(=O)=O)Nc1cccc(Br)c1	none
COc1cc(S(=O)(=O)n2nnc3ccccc32)c(OC)cc1Cl	none
COc1cccc(C(=O)Nc2cccc(OCC(=O)O)c2)c1	none
COc1cc(-c2cc(=O)c3c(O)c(OC)c(OC)c(O)c3o2)ccc1O	STK33 inh 65.4 (no result: PD-1 reverse act, NOMO-1 viab)
COc1ccc(CN(C)C[C@H]2Oc3ccc(NC(=O)Nc4ccc(C(F)(F)F)cc4)cc3CC(=O)N([C@@H](C)CO)C[C@@H]2C)cc1	none (no result: PD-1 reverse act)
COc1ccc(S(=O)(=O)N(C)C[C@@H]2Oc3ccc(NC(=O)Nc4ccc(C(F)(F)F)cc4)cc3C(=O)N([C@H](C)CO)C[C@H]2C)cc1	NOMO-1 viab 113 (no result: STK33 inh)
COc1ccc(Cl)cc1N(CC(=O)Nc1cc(Cl)cc(Cl)c1)S(C)(=O)=O	none
COc1ccc(CCNC(=O)c2cc3cc(Br)cc(OC)c3oc2=O)cc1OC	none
COc1ccccc1NC(=O)c1ccc(C(C)(C)C)cc1	none
C[C@@H]1CN([C@H](C)CO)C(=O)c2cc(NC(=O)Nc3ccc(F)cc3)ccc2O[C@@H]1CN(C)Cc1ccc(Oc2ccccc2)cc1	NOMO-1 viab 124 (no result: STK33 inh)
COc1ccc(NC(=O)N(C)C[C@H]2Oc3c(NC(=O)Nc4ccc(C(F)(F)F)cc4)cccc3C(=O)N([C@@H](C)CO)C[C@H]2C)cc1	NOMO-1 viab 88 (no result: STK33 inh)
Cc1ccc(N(CC(=O)Nc2ccc(F)c(Cl)c2)S(C)(=O)=O)cc1	none
C[C@H](CO)N1C[C@H](C)[C@H](CN(C)Cc2ccc(Cl)c(Cl)c2)Oc2ccc(NC(=O)Nc3ccc4c(c3)OCO4)cc2C1=O	NOMO-1 viab 88
Cc1ccc(NC(=O)Cn2nc(-c3cccc([N+](=O)[O-])c3)c3ccccc3c2=O)c(C)c1	none
O=C(Nc1ccc(NC(=O)c2ccccc2O)cc1)c1ccc(Cl)cc1	none
Cc1cc(Br)ccc1OCC(=O)NC(=S)Nc1ccccc1C(N)=O	none (no result: PD-1 reverse act)
Cc1c(NC(=O)CN(c2cc(Cl)ccc2Cl)S(C)(=O)=O)c(=O)n(-c2ccccc2)n1C	none
C[C@H](CO)N1C[C@H](C)[C@H](CN(C)CC2CCCCC2)Oc2ccc(NC(=O)Nc3ccc(C(F)(F)F)cc3)cc2C1=O	NOMO-1 viab 116 (no result: STK33 inh)
CC(C)c1cc(CN2CCN(c3ccccc3)CC2)c(O)c(CN2CCN(c3ccccc3)CC2)c1	none (no result: STK33 inh)
Cc1nn(C(=O)Cn2ccc([N+](=O)[O-])n2)c(C)c1I	none (no result: PD-1 reverse act)
O=c1cc(-c2ccccc2)oc2cccc(O)c12	none
Cn1c(SCC(=O)Nc2ccc3c(c2)OCCO3)nnc1-c1cnccn1	none
CC1(C)NC(=S)N(c2ccccc2)N1	none (no result: STK33 inh)
Nc1ncnc2c1ncn2C1CCC(CO)O1 (stereo unspecified)	none
NC(=O)NC(=O)Cc1ccccc1	none (no result: PD-1 reverse act)
C[C@@H]1CN([C@H](C)CO)C(=O)c2cccc(NC(=O)CCCCCC(=O)Nc3ccccc3N)c2O[C@H]1CN(C)S(=O)(=O)c1ccc(Cl)cc1	NOMO-1 viab 121 (no result: STK33 inh)
Cc1ccc(C(=O)COc2cccc(NC(=O)c3ccc(Br)cc3)c2)cc1C	none (no result: PD-1 reverse act)
Cc1cc(C(=O)N(c2ccccc2)C(C)C2CC2)c(Cl)cc1Cl (stereo unspecified)	NOMO-1 viab 133.5 (no result: STK33 inh)
CSCCC(Nc1ncnc2sc3c(c12)CCCC3)C(=O)O (stereo unspecified)	none (no result: PD-1 reverse act)
Cc1ccc(-n2c(SCC(=O)Nc3ccccc3-c3ccccc3)nc3ccccc3c2=O)cc1	none
CCCCCCCCC/C=C/C(=O)CCc1ccc(O)c(OC)c1	none (no result: PD-1 reverse act, NOMO-1 viab)
COc1ccc(Cl)cc1N(CC(=O)Nc1ccc(I)cc1)S(C)(=O)=O	none
CC1N=C(SCC#N)N2C(C)N=C(SCC#N)N12 (stereo unspecified)	none (no result: STK33 inh)
C[C@H]1CN([C@@H](C)CO)C(=O)c2cccc(NC(=O)Nc3ccc(F)cc3)c2O[C@H]1CN(C)Cc1ccc(Cl)c(Cl)c1	none (no result: STK33 inh)
Cc1cccc(C)c1OCC(=O)Nc1cccc(C(=O)O)c1C	none
C[C@H](CO)N1C[C@H](C)[C@@H](CN(C)Cc2ccc(C(=O)O)cc2)Oc2c(NC(=O)c3ccc(-c4nccs4)cc3)cccc2C1=O	none (no result: STK33 inh)
N#Cc1c(NC(=O)CSc2n[nH]c(-c3ccc(Cl)cc3Cl)n2)sc2c1CCCC2	none
O=[N+]([O-])c1ccc(OCc2nc(-c3cccnc3)no2)cc1	none
C[C@H](CO)N1C[C@H](C)[C@H](CN(C)Cc2ccccc2)Oc2ccc(NS(=O)(=O)c3ccc(F)cc3)cc2CC1=O	none
COc1ccc(-c2cc(=O)c3c(O)cc(O)cc3o2)cc1	STK33 inh 24.9 (no result: PD-1 reverse act)
Cc1cccc(C(=O)N(CC#N)CC#N)c1	none (no result: STK33 inh)
Nc1ccc2nc(SCC(=O)Nc3ccc(Oc4ccccc4)cc3)sc2c1	none (no result: PD-1 reverse act)
O=c1cc(-c2ccccc2)nc2cc(-c3ccccc3)[nH]n12	NOMO-1 viab 107
Cc1oc2c(c1C(=O)NCCC(C)C)C(=O)c1ccccc1C2=O	NOMO-1 viab 140.4 (no result: STK33 inh)
C[C@H]1CN([C@@H](C)CO)C(=O)c2cccc(NC(=O)Nc3ccccc3)c2O[C@@H]1CN(C)CC1CCCCC1	NOMO-1 viab 90 (no result: STK33 inh)
Cc1cc(Cl)ccc1OC(C)C(=O)Nc1cc(C(=O)O)cc(C(=O)O)c1 (stereo unspecified)	none
COC(=O)CC1C(=O)NCCN1C(=S)Nc1cccc(OC)c1 (stereo unspecified)	none (no result: PD-1 reverse act)
C[C@H](CO)N1C[C@H](C)[C@H](CN(C)S(=O)(=O)c2ccc(F)cc2)Oc2ccc(NC(=O)Nc3ccc(F)cc3)cc2CC1=O	NOMO-1 viab 126
C[C@@H]1CN([C@@H](C)CO)C(=O)c2cc(NC(=O)Nc3ccc4c(c3)OCO4)ccc2O[C@H]1CN(C)Cc1ccc(C(=O)Nc2ccccc2N)cc1	none (no result: STK33 inh)
C[C@@H]1CN([C@@H](C)CO)C(=O)c2cc(NC(=O)Nc3cccc4ccccc34)ccc2O[C@H]1CN(C)Cc1ccc(C(F)(F)F)cc1	NOMO-1 viab 86.6 (no result: STK33 inh)
Cc1nc(C2C(=O)c3ccc(O)c(O)c3OC2C(F)(F)F)cs1 (stereo unspecified)	NOMO-1 viab 107
Cn1c(SCC(=O)Nc2ccc3c(c2)oc2ccccc23)nc2ccccc2c1=O	none
COC(=O)c1cccc(NC(=O)CSc2nc(C)cc(-c3ccccc3)n2)c1	none
C=CCn1c(-c2ccc(OC)cc2)c(C)sc1=Nc1ccc(C)cc1	none (no result: STK33 inh)
Cc1ccc(S(=O)(=O)Nc2cccc3c2O[C@@H](CN(C)Cc2ccc(C(=O)Nc4ccccc4N)cc2)[C@@H](C)CN([C@@H](C)CO)C3=O)cc1	NOMO-1 viab 134 (no result: STK33 inh)
C=C1C(=O)O[C@H]2[C@H]1[C@@H](OC(=O)/C(C)=C\C)C(OC(C)=O)/C(C(=O)OC)=C\CC[C@@]1(C)O[C@H]21 (stereo partly specified)	NOMO-1 viab 108.5
Cc1ccc(S(=O)(=O)Nc2ccc3c(c2)C(=O)N([C@@H](C)CO)C[C@H](C)[C@@H](CN(C)Cc2ccc(Oc4ccccc4)cc2)O3)cc1	NOMO-1 viab 106
C[C@@H]1CN([C@@H](C)CO)C(=O)c2cc(NC(=O)c3ccncc3)ccc2O[C@@H]1CN(C)Cc1ccc(C(=O)Nc2ccccc2N)cc1	NOMO-1 viab inconclusive (no result: STK33 inh)
CCN(CC)CCOc1ccc(/C(=C(/Cl)c2ccccc2)c2ccccc2)cc1	none (no result: PD-1 reverse act)
CSc1cccc(NC(=O)CSc2ncn(-c3ccccc3)n2)c1	none
CC(=O)Nc1ccc(Br)cc1	none (no result: STK33 inh)
COC(=O)c1c(-c2ccccc2)csc1NC(=O)c1cc2cccc(OC)c2oc1=O	none

Screens deposited in PubChem BioAssay by Broad Institute.
